Data taken from ChEMBL document CHEMBL4888484, “Replenishing the malaria drug discovery pipeline: Screening and hit evaluation of the MMV Hit Generation Library 1 (HGL1) against asexual blood stage Plasmodium falciparum ,using a nano luciferase reporter read-out” (2022).
Screen size: about 150,000 compounds; about 540 (0.36%) showed an effect of 50% or more. The full list was thinned out, with strong results kept by preference.

Each compound was assayed on Plasmodium falciparum (assay: Primary screen in NF54 nanoGlo assay, in single point, at 2uM, 72h; a lower Z score goes with more inhibition). Details: timepoint 72 hour.
Assay type: functional, Erythrocyte

Structure (SMILES)	% Inhibition	Z score
COc1ccccc1-n1nc(C)c(Cc2ccccc2)c1O	31%	-3.49
COc1ccc(-c2c(-c3cccc(OC)c3)[nH]c3c2c(=O)[nH]c(=O)n3C)cc1	90%	-8.97
Cc1ccc(C(=O)N2CCC3(CCc4nn(Cc5ccccc5)c(=O)n4CC3)CC2)s1	-7%	0.82
C[C@H](NC(=O)c1cncc(O)c1)c1nncn1C	-4%	0.69
Cc1ccc(-n2nc3c(=O)n([C@@H](C)C(=O)NCc4ccc(Cl)cc4)nc(C)c3c2C)cc1	10%	-1.13
COC1(C)CCN(C(=O)c2ccon2)CC1	-4%	0.52
CN(Cc1cccc(N(C)C)c1)Cc1csc(-c2ccoc2)n1	-5%	0.54
C[C@@H](CN1CCc2ccccc2C1)NC(=O)c1cnc2c(c1)CCCC2	-3%	0.47
Cc1cnn(C)c1CN1CCOC[C@H]1c1nc(-c2ccccc2)no1	16%	-2.06
O=C(COC[C@H]1CCCCO1)NC(C1CC1)C1CC1	-8%	1.05
Cc1cc(OC[C@@H](O)CNC(C)(C)CC(C)(C)C)cc(C)c1Cl	51%	-6.83
O=C(O)c1ccc2c(NC3CCCC3)ncnc2c1	-5%	0.71
CC[C@@H](COc1ccccc1)NC(=O)CC1CCNCC1	9%	-1.66
Cc1nn(C)c2nc(OCC(=O)NC(C)(C)C)cc(C(F)(F)F)c12	-8%	0.92
CCN(C(=O)Cn1cc(-c2ccccc2)c2ncn(CC)c(=O)c21)c1ccccc1	78%	-9.77
O=C(Cn1nnc2ccccc21)c1ccccc1	-12%	1.78
O=C(Nc1nncs1)c1occc1-c1ccccc1	-6%	0.51
CCO[C@H]1CN(C)C[C@@H]1Nc1cc(C)nc(Nc2cccc(O)c2)n1	-6%	1.08
CCc1nnc2c(S(=O)(=O)N(Cc3cccc(Cl)c3)c3ccccc3)cccn12	-17%	2.2
CC(C)CC[C@@H](CCNC1CCN(C)CC1)c1ccc(Cl)cc1	63%	-7.69
Cc1ccc(-c2cn[nH]c2[C@H]2CCCN(C(=O)c3[nH]cnc3C)C2)cc1	-5%	0.87
O=C1NC(c2ccc(NC(=O)c3cccc4ccccc34)cc2)(c2ccc(NC(=O)c3cccc4ccccc34)cc2)c2ccccc21	23%	-3.32
O=C(NC1CC1C1CCCCC1)N1CCS(=O)(=O)CC1 (stereo unspecified)	77%	-9.17
O=C(Cc1ccc(N(Cc2cccc(F)c2)C(=O)c2cccc(F)c2)cc1)NCCN1CCCCC1	57%	-2.67
CCOc1cc(CNc2ccc3c(c2)OCO3)ccc1OC	-1%	0.26
CCCN1C(=O)c2ccccc2N2C(=O)CC[C@@]12C(=O)Nc1nc(C)cs1	2%	-0.31
COc1ccc(CN(Cc2ccco2)C(=O)c2cccc(F)c2)cc1OS(=O)(=O)c1ccc(F)cc1	-33%	2.87

Structure (SMILES)	% Inhibition	Z score
Cc1nc(C)c(C(=O)OCc2cccc3cccnc23)s1	-18%	3.51
COc1ccc(N2C(=O)c3ccccc3[C@@H]2c2cn(C)c3ccccc23)cc1	7%	-0.85
CCn1cc(C(=O)Nc2ccc(OCCN3CC[C@H](C)C3)cc2)cn1	5%	-0.92
COc1ccc(C(=O)N2c3ncnn3C(c3ccccc3)CC2c2ccc(C)cc2)cc1OC (stereo unspecified)	76%	-10.75
CCCN1CCCC[C@H]1C(=O)NCCCn1ccnc1	-6%	1.01
Cc1ccc(C(=O)Nc2ncn(Cc3c(F)cccc3Cl)n2)cc1	-15%	1.74
CN(C)c1ccccc1NC(=O)N[C@H]1CCS(=O)(=O)C1	-11%	1.66
Cc1c(C(=O)NC2CC2)cc(-c2ccccc2)n1C	55%	0.53
COc1ccc(C(=O)N[C@H]2CCN(c3cc(-c4ccc(Cl)cc4)n[nH]3)C2)c(C)c1	-20%	2
CCCc1nc(CN2CCc3ccc(F)cc3C2)no1	-4%	0.53
COC(=O)C1(NC(=O)OC(C)(C)C)CC(CN2CCN(C)CC2)C1 (stereo unspecified)	10%	-2.05
Cc1nc(Nc2ccc3c(c2)OCCO3)cc(-c2ccccc2)n1	5%	-0.89
C[C@H]1CN=C2C=C(N3CCN(C(=O)Nc4ccccc4C(F)(F)F)CC3)N=CN21	-11%	1.77
CC[C@H]1CN2C=NC(N3CCN(C(=O)Nc4cc(F)cc(F)c4)CC3)=CC2=N1	68%	-4.25
O=C(CNC(=O)OCc1ccccc1)Nc1ccc(F)cc1	37%	2.05
O=C(CCc1ccc(Cl)c(F)c1)N1CC(N2CCc3ccccc3C2)C1	-9%	1.44
CN(CC(C)(CO)CO)C(=O)c1ccsc1	6%	-0.9
O=C(NC[C@]12C[C@H]1COC21CCC1)c1ncoc1-c1ccon1	5%	-0.99
CN1CCC(N2CCC(CN(Cc3ccncc3)Cc3c(F)cccc3Cl)CC2)CC1	98%	-9.12
C[C@H](NC(=O)CNC(C)(C)C)c1ccc(F)cc1F	-4%	0.48
Cc1c(C(=O)O)nn(-c2ccc(F)cc2)c1Oc1ccc(NC(=O)CC(C)C)cc1S(=O)(=O)NCC(C)C	-16%	1.93
COc1nc(-c2cccc(C(=O)N3C[C@@H]4CC[C@H](C3)C(=O)N4)c2)ncc1F	68%	-12.2
Cc1nn(-c2nc3ccccc3[nH]2)c(O)c1Cc1ccccc1	63%	-1.65
COc1cccc(C(=O)N2CCC([C@]3(CCC(C)C)NC(=O)N(CCN(C)C)C3=O)CC2)c1OC	-8%	1.37
Cc1ccc(Cc2nnc(NC(=O)Cc3ccccc3Cl)o2)c(C)c1	-13%	1.44
CCN1C[C@]2(CCCN(C(=O)c3ccccc3N3CCCC3)C2)CCC1=O	7%	-1.03
